This note sets out measurements from PubChem BioAssay (NCATS).

Assay [1] has as its target Rap guanine nucleotide exchange factor 4 (Homo sapiens) (UniProt Q8WZA2). As to the kind of experiment: Confirmatory qHTS for antagonist of cAMP-regulated guanine nucleotide exchange factor 4 (EPAC2) (AID 1645885). Note: % is set by controls: 0 for no effect and ±100 for the full control effect; nearly all actives have a fitted effect of over 25% in size. A general note: qHTS replaces the single test concentration by a dilution series.
Assay [2] deals with Rap guanine nucleotide exchange factor 3 (Homo sapiens) (UniProt O95398). The assay can be described thus: Counterscreen qHTS for antagonist of cAMP-regulated guanine nucleotide exchange factor 3 (EPAC1) (AID 1645888).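 Note: fluorescence loss as bound BODIPY-GDP is released from Rap1B; % of control where 0% means no effect.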 A digest of the protocol:
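Measured: fluorescence of BODIPY-GDP bound to Rap1B, which falls as exchange proceeds. Conditions include 50 uM competing GDP, 5 and 30 min reads, and a later cAMP challenge for antagonist detection.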

Assay [3] addresses Rap guanine nucleotide exchange factor 4 (Homo sapiens) (UniProt Q8WZA2). As to the kind of experiment: Confirmatory qHTS for agonist of cAMP-regulated guanine nucleotide exchange factor 4 (EPAC2) (AID 1645884).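 Note: nucleotide exchange releases bodipy-GDP from Rap1 and this lowers its fluorescence; % is set by controls: 0 for no effect and ±100 for the full control effect; nearly all actives have a fitted effect of over 65% in size.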
Assay [4] has as its target Cytochrome P450 3A4 (Homo sapiens) (UniProt P08684). As to the kind of experiment: qHTS Assay for Inhibitors and Substrates of Cytochrome P450 3A4 (AID 884). Note: potency is the fitted concentration of half-maximal effect; nearly all actives have a fitted effect of over 50% in size. In outline:
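Luminescent readout of luciferin produced by CYP3A4 (20 nM) dealkylation of Luciferin-PPXE, 25 uM (its KM). NADPH-driven reaction ran 60 min at RT after 10 min compound preincubation; data scaled to 57 uM ketoconazole as 100% inhibition.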

The target is the same in assay [5]. As to the kind of experiment: qHTS Assay for Activators of Cytochrome P450 3A4 (AID 885). Note: nearly all actives have a fitted effect of over 65% in size. A digest of the protocol:
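Human CYP3A4 dealkylates Luciferin-PPXE to luciferin, which luciferase detection converts to light. Substrate was at its KM (25uM), buffer 200mM KPO4, reaction 60 min at RT.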

For assay [6], the target named is Ubiquitin carboxyl-terminal hydrolase 1 (Homo sapiens) (UniProt O94782). The assay can be described thus: Inhibitors of USP1/UAF1: Pilot qHTS (AID 504865).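 Note: rhodamine fluorescence freed from ubiquitin-rhodamine substrate followed over time; top concentration of the series differs between compounds; % is set by controls: 0 for no effect and ±100 for the full control effect; nearly all actives have a fitted effect of over 35% in size.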 In outline:
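Kinetic fluorescence assay: 1nM USP1/UAF1, 15 min compound preincubation, then 150nM Ub-Rho; 480/540 nm.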

Assay [7] deals with DNA dC->dU-editing enzyme APOBEC-3G (Homo sapiens) (UniProt Q9HC16). As to the kind of experiment: qHTS for inhibitors of Vif-A3G interactions: Validation (AID 588379). Note: 0% is about no effect. A digest of the protocol:
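Yellow fluorescence (Ex 488, Em 500-530) of Vif-coexpressing HeLa A3G-eYFP cells, scanned by Acumen cytometer, reports blocked A3G degradation. Cells plated at 700/well overnight at 37 deg C before compound addition, then a further overnight compound incubation at 37 deg C.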

Assay [8] addresses Tumor susceptibility gene 101 protein (Homo sapiens) (UniProt Q99816). The assay can be described thus: qHTS Assay for Iinhibitors of HIV-1 Budding by Blocking the Interaction of PTAP/TSG101: Hit Validation (AID 651600). Note: % is set by controls: 0 for no effect and ±100 for the full control effect; nearly all actives have a fitted effect of over 70% in size. A digest of the protocol: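 Displacement of a FITC-labeled PTAP-motif peptide (50 nM) from the Tsg101 binding domain (10 uM) was monitored by fluorescence polarization after a 20 min room-temperature incubation.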

The structures appear in SMILES notation. Values without a mark were called inactive. Results filed as inconclusive are left out. Calls of active or inactive are those of the source. Calls come from the whole dose curve; as a rule, active = well fitted curve in the direction sought with a large enough effect; inconclusive = small, poorly fitted or top-dose-only effect, or another doubt; inactive = no such curve, though single readings can be large; an effect the other way counts as inactive or inconclusive.

Rap guanine nucleotide exchange factor 3 (Homo sapiens), sequence (O95398 whole entry, looked up): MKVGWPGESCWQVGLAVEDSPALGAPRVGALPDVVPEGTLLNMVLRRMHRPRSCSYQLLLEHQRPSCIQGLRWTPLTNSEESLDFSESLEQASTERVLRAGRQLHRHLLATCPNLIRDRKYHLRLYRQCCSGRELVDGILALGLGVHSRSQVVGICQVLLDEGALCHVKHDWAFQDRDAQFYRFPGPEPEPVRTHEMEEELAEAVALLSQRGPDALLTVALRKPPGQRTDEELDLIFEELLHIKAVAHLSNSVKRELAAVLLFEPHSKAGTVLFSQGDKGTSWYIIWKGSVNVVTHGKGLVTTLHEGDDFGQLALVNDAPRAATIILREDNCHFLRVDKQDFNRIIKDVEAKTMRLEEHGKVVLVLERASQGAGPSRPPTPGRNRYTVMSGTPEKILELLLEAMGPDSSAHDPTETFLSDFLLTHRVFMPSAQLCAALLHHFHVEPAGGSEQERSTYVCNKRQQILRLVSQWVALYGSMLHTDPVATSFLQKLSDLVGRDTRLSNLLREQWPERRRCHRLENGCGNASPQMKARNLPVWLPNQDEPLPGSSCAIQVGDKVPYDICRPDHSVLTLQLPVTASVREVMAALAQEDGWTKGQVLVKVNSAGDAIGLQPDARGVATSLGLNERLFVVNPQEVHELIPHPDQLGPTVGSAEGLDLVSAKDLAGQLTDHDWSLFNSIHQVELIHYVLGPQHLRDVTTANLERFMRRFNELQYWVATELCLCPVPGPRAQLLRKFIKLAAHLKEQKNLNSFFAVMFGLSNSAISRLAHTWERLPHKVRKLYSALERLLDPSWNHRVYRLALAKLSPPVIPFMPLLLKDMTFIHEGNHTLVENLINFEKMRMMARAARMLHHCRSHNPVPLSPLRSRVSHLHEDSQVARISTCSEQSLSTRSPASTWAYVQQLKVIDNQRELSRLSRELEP
Rap guanine nucleotide exchange factor 4 (Homo sapiens), sequence (Q8WZA2 whole entry, looked up): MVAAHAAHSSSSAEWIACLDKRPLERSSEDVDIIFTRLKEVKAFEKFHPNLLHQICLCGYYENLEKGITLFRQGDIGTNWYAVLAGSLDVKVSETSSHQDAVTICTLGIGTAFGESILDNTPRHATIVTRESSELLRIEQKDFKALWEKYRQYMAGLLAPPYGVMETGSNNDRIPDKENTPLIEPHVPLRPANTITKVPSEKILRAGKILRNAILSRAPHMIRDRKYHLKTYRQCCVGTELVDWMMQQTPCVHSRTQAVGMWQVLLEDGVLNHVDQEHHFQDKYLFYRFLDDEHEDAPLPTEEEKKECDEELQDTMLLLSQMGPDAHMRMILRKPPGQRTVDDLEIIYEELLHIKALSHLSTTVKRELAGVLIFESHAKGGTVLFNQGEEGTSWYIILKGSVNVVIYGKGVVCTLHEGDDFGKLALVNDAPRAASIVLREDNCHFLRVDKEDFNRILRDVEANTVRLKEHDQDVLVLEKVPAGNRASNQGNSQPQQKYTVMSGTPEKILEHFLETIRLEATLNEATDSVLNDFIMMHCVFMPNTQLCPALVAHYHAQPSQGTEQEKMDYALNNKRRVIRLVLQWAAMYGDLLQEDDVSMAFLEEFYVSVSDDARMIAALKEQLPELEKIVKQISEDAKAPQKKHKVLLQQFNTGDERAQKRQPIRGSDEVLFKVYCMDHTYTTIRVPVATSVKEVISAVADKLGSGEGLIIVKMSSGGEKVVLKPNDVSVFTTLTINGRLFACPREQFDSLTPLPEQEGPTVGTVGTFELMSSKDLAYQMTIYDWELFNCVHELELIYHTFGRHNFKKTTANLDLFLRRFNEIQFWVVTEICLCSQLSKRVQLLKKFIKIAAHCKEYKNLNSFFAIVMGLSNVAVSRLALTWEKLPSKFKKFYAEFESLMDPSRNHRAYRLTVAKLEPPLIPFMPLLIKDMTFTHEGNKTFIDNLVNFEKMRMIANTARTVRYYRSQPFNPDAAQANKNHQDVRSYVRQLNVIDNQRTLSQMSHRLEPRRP
Cytochrome P450 3A4 (Homo sapiens), sequence (P08684 whole entry, looked up): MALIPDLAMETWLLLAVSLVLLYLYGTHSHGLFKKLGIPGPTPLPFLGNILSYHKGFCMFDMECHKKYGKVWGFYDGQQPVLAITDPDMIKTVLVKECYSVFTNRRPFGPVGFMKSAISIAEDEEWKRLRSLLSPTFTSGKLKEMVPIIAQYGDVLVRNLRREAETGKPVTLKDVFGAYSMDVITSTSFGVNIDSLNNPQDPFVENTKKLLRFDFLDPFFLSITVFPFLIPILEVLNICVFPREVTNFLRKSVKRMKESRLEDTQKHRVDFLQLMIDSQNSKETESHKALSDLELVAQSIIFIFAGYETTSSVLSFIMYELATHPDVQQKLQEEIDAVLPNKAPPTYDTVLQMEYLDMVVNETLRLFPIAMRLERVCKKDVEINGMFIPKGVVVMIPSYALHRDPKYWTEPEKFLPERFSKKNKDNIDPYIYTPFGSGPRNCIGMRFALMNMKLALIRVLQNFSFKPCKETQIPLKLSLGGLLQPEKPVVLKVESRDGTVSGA
DNA dC->dU-editing enzyme APOBEC-3G (Homo sapiens), sequence (Q9HC16 whole entry, looked up): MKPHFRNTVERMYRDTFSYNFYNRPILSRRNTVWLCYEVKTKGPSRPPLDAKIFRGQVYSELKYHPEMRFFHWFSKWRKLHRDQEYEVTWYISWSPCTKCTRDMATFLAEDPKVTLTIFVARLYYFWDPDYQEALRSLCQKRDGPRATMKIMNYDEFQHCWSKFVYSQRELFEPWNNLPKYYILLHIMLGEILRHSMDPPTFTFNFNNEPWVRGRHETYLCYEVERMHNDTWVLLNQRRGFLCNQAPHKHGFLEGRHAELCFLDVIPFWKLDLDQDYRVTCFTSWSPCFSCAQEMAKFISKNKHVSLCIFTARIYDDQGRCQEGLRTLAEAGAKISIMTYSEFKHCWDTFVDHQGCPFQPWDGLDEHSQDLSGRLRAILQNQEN
Tumor susceptibility gene 101 protein (Homo sapiens), sequence (Q99816 whole entry, looked up, the tested form may be a part): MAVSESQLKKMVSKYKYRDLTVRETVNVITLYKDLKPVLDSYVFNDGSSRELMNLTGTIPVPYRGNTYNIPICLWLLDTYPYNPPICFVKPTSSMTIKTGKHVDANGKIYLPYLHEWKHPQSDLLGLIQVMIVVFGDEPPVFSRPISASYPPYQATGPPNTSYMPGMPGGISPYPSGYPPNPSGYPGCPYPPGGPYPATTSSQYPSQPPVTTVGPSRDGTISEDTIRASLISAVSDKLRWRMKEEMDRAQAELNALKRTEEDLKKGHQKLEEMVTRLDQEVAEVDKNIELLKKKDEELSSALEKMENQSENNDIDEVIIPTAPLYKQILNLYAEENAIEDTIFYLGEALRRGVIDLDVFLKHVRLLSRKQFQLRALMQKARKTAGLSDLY
Ubiquitin carboxyl-terminal hydrolase 1 (Homo sapiens), sequence (O94782 whole entry, looked up): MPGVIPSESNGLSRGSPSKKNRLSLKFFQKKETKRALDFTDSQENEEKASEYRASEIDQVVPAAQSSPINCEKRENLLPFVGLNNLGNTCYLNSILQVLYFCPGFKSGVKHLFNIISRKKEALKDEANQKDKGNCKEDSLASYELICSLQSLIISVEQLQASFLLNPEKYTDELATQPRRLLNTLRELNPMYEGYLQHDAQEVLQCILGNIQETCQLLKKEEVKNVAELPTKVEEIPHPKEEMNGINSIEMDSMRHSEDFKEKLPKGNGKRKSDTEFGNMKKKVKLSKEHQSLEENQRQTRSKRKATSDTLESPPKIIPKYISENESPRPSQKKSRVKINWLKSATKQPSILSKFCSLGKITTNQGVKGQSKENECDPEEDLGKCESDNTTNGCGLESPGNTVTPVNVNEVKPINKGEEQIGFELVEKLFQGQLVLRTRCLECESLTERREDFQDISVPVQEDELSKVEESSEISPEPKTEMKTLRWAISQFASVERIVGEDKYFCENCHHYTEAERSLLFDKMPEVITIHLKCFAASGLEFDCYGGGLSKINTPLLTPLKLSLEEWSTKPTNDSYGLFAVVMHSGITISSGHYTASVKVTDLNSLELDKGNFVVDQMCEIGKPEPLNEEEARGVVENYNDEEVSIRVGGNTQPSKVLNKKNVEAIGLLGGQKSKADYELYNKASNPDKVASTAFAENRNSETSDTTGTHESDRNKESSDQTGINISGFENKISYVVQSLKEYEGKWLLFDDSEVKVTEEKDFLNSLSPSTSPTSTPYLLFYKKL

For the molecule `CC(NC1=CC(=O)c2cccnc2C1=O)C(O)c1ccccc1` (stereo unspecified), the Potency result in assay [1] and in assay [2] was “inactive” each time.
Turning to `O=C(NCCOc1ccc(F)cc1)c1ccccc1SCc1ccccc1`, the activation in assay [3] was 7.88% [at 17.1 µM, percent relative to cAMP agonist control]. In addition, the activity change, negative = inhibition in assay [2] was 18.3% [at 30.8 µM].
Take `CCOc1ccccc1CN(CCc1ccc2c(c1)OCO2)Cc1ccccn1`: the activation in assay [3] was 11.2% [at 17.1 µM, percent relative to cAMP agonist control]. The activity change, negative = inhibition in assay [2] is 2.25% [at 30.8 µM].
In the case of `COc1ccc(/C=C/C(=O)c2cccs2)c(OC)c1`, in assay [4], the Potency is 6.31 µM (active). The call in assay [5] and in assay [7] was inactive. Also, in assay [6], the Potency result is “inactive”.
As to `CN1/C(=C\C=C2/C(=O)Oc3ccccc3C2=O)C(C)(C)c2ccccc21`, the Potency entry in assay [8] is “inactive”.
